Compound activity (PubChem)
AID inh – inhibitors of human activation induced cytidine deaminase; Potency, µM (doses to about 115 µM), hits mostly inhibitors; Q9GZX7; AID deamination FRET fluorescence, UDG-coupled, 4 h; 91,000 compounds, 0.32% hits; note: nearly all actives have a fitted effect of over 25% in size
Target sequence (Q9GZX7 whole entry, looked up): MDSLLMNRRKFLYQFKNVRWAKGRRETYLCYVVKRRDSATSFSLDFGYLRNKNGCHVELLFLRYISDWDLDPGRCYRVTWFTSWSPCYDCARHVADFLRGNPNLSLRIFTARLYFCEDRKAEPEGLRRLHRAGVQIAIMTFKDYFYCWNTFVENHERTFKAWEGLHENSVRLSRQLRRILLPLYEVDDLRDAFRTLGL
UDG counter – UDG inhibition counter-screen; 91,000 compounds, 0.14% hits; FRET deamination/UDG coupled assay, UDG read, 4 h; AID 1347430; Potency, µM (series often up to 115 µM), for inactives: at the top dose activity change, negative = inhibition, usual class: inhibitors; note: nearly all actives have a fitted effect of over 65% in size
Active calls of the source: *; i = inactive; ? = inconclusive; [ ] = another dose, or the depositor's remark. A selection: hits, their analogues and other compounds. The true share with any hit is near 0.4%. Calls come from the whole dose curve; as a rule, active = well fitted curve in the direction sought with a large enough effect; inconclusive = small, poorly fitted or top-dose-only effect, or another doubt; inactive = no such curve, though single readings can be large; an effect the other way counts as inactive or inconclusive. % is set by controls: 0 for no effect and ±100 for the full control effect; potency is the fitted concentration of half-maximal effect.

SMILES | AID inh | UDG counter
O=C(c1ccc2c(Cl)c3c(nc2c1)CCCC3)N1CCN(c2ccc(Cl)cc2)CC1 | i | 1%
COc1ccc2c(c1)CCc1sc(NC(=O)c3cccc(Br)c3)nc1-2 | i | 2%
COc1ccc(-n2c3c(c(=O)[nH]c2=O)CN(C2CCCC2)CN3)cc1Cl | i | 1%
C=CCn1c(C)cc(C(=O)CN2C(=O)NC(Cc3c[nH]c4ccccc34)C2=O)c1C (centres undefined) | i | 1%
CCCCN(C)c1ccc(-c2n[nH]c(=O)c3ccccc23)cc1[N+](=O)[O-] | i | 89µM*
NO | 40µM* | 28µM*
COC(=O)c1ccc(COc2cccc3ccccc23)o1 | i | -15%
CC(C)(CO)NC/C=C/c1ccccc1 | i | -2%
CCOc1cc(CNc2ccc(O)cc2)ccc1OCc1ccc(Cl)cc1 | ? | -7%
O=C1c2ccccc2-c2onc3c(N4CCN(C5CCCCC5)CC4)cc(NCCO)c1c23 | i | -4%
O=C1c2ccccc2-c2ccccc21 | i | 0%
COc1cccc(-c2ocnc2C(=O)Nc2ccc(OC)cc2OC)c1 | i | 6%
Cc1ccc(OCC(=O)N(Cc2nc(-c3ccccc3)no2)C(C)C)cc1C | i | 0%
COc1ccc(-n2c(SCc3nc(-c4ccc(C)cc4)no3)nnc2-c2ccccc2)cc1 | i | -5%
Cc1cccc(C)c1Nc1c(-c2ccc(Cl)s2)nc2ncccn12 | 45µM* | ?
Cc1ccc(CN(C(=O)COc2ccc(Cl)cc2Cl)C2CCS(=O)(=O)C2)o1 (centres undefined) | i | -12%
N#Cc1cccc(OCC(=O)c2ccc3c(c2)OCCO3)c1 | i | 3%
COc1cc(C(c2c(C)[nH][nH]c2=O)c2c(C)[nH][nH]c2=O)ccc1OC(=O)c1cccc(C)c1 | 22µM* | -10%
CCn1cc2nc(SCc3cccc(C)c3)n(CCc3ccccc3)c(=O)c2n1 | 35µM* | -23%
Cc1cc(C)cc(OCCn2cnc3c2c(=O)n(C)c(=O)n3C)c1 | i | -19%
CCOC(=O)c1c(C)oc2nc(C)nc(N3CCN(c4ccccc4)CC3)c12 | i | 1%
CCCCCc1ccc(-c2ccc(C(=O)O)cc2)cc1 | i | -6%
O=CNNC(=S)NCc1ccc(Cl)cc1 | i | -7%
Cc1cc(N)c2ccccc2[n+]1CCCCCCCCCC[n+]1c(C)cc(N)c2ccccc21 | 50µM* | 89µM*
O=C(CCS(=O)(=O)c1cc2c3c(c1)CCN3C(=O)CC2)N1CCN(c2ccccc2)CC1 | i | -1%
SMILES | AID inh | UDG counter
CCC(CC)C(CNC(=O)c1ccccc1Br)N1CCOCC1 (centres undefined) | i | 8%
CCCCOc1ccc2c(C)c(CC(C)C)c(=O)oc2c1 | i | -3%
CCC(C)Cn1c(/C=C/c2ccccc2)nc2ccccc21 (centres undefined) | ? | 79µM*
Cc1ccc(NC(=O)/C(C#N)=C\c2ccc(Cl)cc2Cl)cc1C | i | -9%
Cc1ccc(Nc2nnc(SCC(=O)c3ccc(Cl)s3)s2)c(C)c1 | i | -4%
O=c1[nH]c(SCc2ccc([N+](=O)[O-])cc2)nc2c1CCCC2 | i | ?
COc1cc(OC)c(NC(c2nnc(-c3ccccc3)o2)c2ccc(F)cc2Cl)cc1Cl (centres undefined) | i | -8%
N#C/C(=C\c1ccc(-c2ccc(C(=O)O)cc2)o1)c1nc2ccccc2[nH]1 | i | -14%
COc1ccc(OC)c(NC(=O)NC(C)C(=O)N2CCc3ccccc32)c1 (centres undefined) | i | -9%
CCCCc1noc(CN2CCC(c3nc4cc(Cl)ccc4o3)CC2)n1 | i | -11%
N[n+]1cccc2ccccc21 | i | 1µM*
CCCN(CCC)CC(O)Cn1cc(/C=C/C(=O)c2ccc(OCC)cc2)c2ccccc21 (centres undefined) | 35µM* | -24%
C/C(=N/NC(=O)c1ccc(C)cc1)C(C)(C)C | i | -4%
CCN(c1ccc(-c2csc(C)n2)cc1)S(C)(=O)=O | i | -2%
O=S(=O)(NCCc1nnc2ccc(SCc3cccc(Cl)c3)nn12)c1ccccc1 | 40µM* | 21%
COc1ccc(C(=O)Nc2nc3c(s2)CCc2cc(OC)ccc2-3)cc1 | i | 79µM*
CCN(C(=S)Nc1cc(S(=O)(=O)N(C)C)ccc1C)c1cccc2ccccc12 | 79µM* | ?
CCOc1ccc(CCNC(=O)c2cc3c(-c4ccc(OC)c(OC)c4)nn(C)c3s2)cc1OCC | ? | 79µM*
CC(C)(C)C(=O)C[S+]1CCCC1 | i | -5%
O=C(CCCOC(=O)c1c(Cl)ccc(Cl)c1Cl)c1ccc(F)cc1 | i | -9%
Cc1ccc(C(=O)Nc2sc3c(c2C(=O)NCc2ccco2)CCC(C(C)(C)C)C3)cc1 (centres undefined) | i | 2%
Cc1ccc(C(=O)c2cn(Cc3ccccc3F)c3cc4c(cc3c2=O)OCCO4)cc1 | ? | -12%
COC1=C(OC)C(=O)c2ccccc2C1=O | 45µM* | -17%
Cc1ccc(C(=O)NN=C2CCC(C(C)(C)C)CC2)cc1 (centres undefined) | i | -5%
O=C(C1CC1)N(Cc1ccc2c(c1)CN(S(=O)(=O)c1ccccc1F)CCO2)c1ccccc1 | ? | 0%
SMILES | AID inh | UDG counter
COC(=O)CSc1nc2c(c(-c3cccs3)c1C#N)CCCC2 | i | -6%
CCOC(=O)c1c(C)oc2nc(C)nc(N3CCN(c4cccc(C(F)(F)F)c4)CC3)c12 | 14µM* | -7%
COc1ccc(-c2csc(N3N=C(C)CC3c3cc(OC)c(OC)c(OC)c3)n2)cc1 (centres undefined) | ? | 89µM*
CN(C)CCCNc1cc(N2CCN(C3CCCCC3)CC2)c2noc3c2c1C(=O)c1ccccc1-3 | 40µM* | 31%
CC(C)c1nnc(NC(=O)C2CCN(C(=O)c3ccc(F)cc3)CC2)s1 | i | -3%
Fc1ccc(NCc2ccccc2F)cc1 | i | 3%
CCn1cc2nc(SCc3ccc(C)cc3)n(CCc3ccccc3)c(=O)c2n1 | ? | -23%
Cc1ccc(C)c(-c2csc(Nc3ccc(S(=O)(=O)Nc4nc(C)cc(C)n4)cc3)n2)c1 | ? | 89µM*
COc1ccc2c(c1)Cc1sc(NC(=O)c3cccc(F)c3)nc1-2 | ? | -10%
O=[N+]([O-])/C(=C(\Sc1ccc(Cl)cc1)c1ccccc1)c1ccccc1 | i | 0%
C=Cc1ccc(CSc2nc(-c3ccccc3C)nc3c2Cc2c(CO)cnc(C)c2O3)cc1 | 45µM* | -8%
Cc1ccc(NC(=O)/C(C#N)=C/c2ccc(-c3ccc(Cl)c(C(=O)O)c3)o2)cc1C | 79µM* | ?
CN(C)CCOC(=O)C12CCC3CC(CC(C3)C1)C2 | i | -3%
COc1ccccc1C(=O)Nc1ccc(C(=O)OCc2cc(=O)n3nc(C4CC4)sc3n2)cc1 | i | -10%
Cc1ccccc1-c1noc(CSc2nnc(-c3ccncc3)n2-c2ccc(F)cc2)n1 | i | ?
COc1ccc(-n2c(Cc3ccccc3)nnc2SCc2nc(-c3ccccc3C)no2)cc1 | 32µM* | -29%
Cc1ccc(-c2noc(-c3ccco3)n2)s1 | i | 1%
Cc1ccc(C(C)C)c(OCC(=O)NCc2ccc(Cn3cccn3)cc2)c1 | i | 12%
COCCSc1nnc(-c2ccc(Cl)cc2)n1-c1ccc(OC)cc1 | i | -5%
Cc1ccc(S(=O)(=O)N2CCN(C(=O)CNc3cccc(Cl)c3Cl)CC2)cc1 | i | -2%
CCCCCOc1ccccc1CN1C(=O)C(=O)c2cc(C)ccc21 | 28µM* | -20%
